BJeLR viability: kills HRASV12-expressing BJeLR cells | inhibition, % (test concentration not listed) | 300,000 tested, 0.17% active | BJeLR (HRASV12) viability, CellTiter-Glo ATP luminescence, 48 h; in the data active = inhibition above about 50%
Sa ugtP lethal: compounds lethal to S. aureus RN4220 ugtP deletion mutant | OD600 growth, 16 h | growth inhibition, % (concentration not given with the values) | 330,000 tested, 0.54% active; in the data active = growth inhibition above about 68%;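 also: plate controls were untreated wells for no effect and antibiotic for full effect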
PfHsp40 rescue: restores yeast growth despite PfHsp40 toxicity | S. cerevisiae expressing PfHsp40, growth rescue, ATP luminescence | growth rescue, % at 12.5 µM | 340,000 tested, 0.68% active | AID 504582; in the data active = growth rescue above about 28%, passing the limit was not always enough;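 also: yeast W303a lacking pdr1 and pdr3 grown in galactose medium; growth measured after three days at 30 °C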
RN4220 kill: S. aureus RN4220 growth inhibition | AID 1259311 | OD600, 16 h | 330,000 tested, 0.33% active | inhibition, % (test concentration not listed); in the data active = inhibition above about 85%;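 also: plate controls were untreated cells for no effect and reference antibiotic for full effect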
CCHFV vOTU inh: blocks the CCHF virus ovarian tumor domain protease; CCHFV vOTU protease, Pep-AMC fluorescence; inhibition, % at 11.5 µM; 370,000 tested, 0.55% active; in the data active = inhibition above about 30%; also: 0% = vehicle wells with enzyme and 100% = no enzyme wells
An asterisk follows results filed as active; x = no result given. Rows were chosen to be rich in hits. Some 1.6% of all compounds tested hit in one or more screens of this group.

SMILES	BJeLR viability	Sa ugtP lethal	PfHsp40 rescue	RN4220 kill	CCHFV vOTU inh
CCOC(=O)c1c(NC(=O)c2cccnc2)sc(C)c1C	0.7	-9.3	-0.2	19.0	-13.4
CC(C)(C)c1cc(NCCCn2ccnc2)n2ncc(-c3ccccc3)c2n1	-10.4	85.5*	0.4	58.0	4.6
COCCCNC1=C(Cl)C(=O)c2ccccc2C1=O	0.7	13.6	-1.1	32.7	12.3
Cc1nn(C)c(C(=O)Sc2cccc(Cl)c2)c1[N+](=O)[O-]	7.9	92.7*	-1.6	26.8	5.2
N=C(N)c1ccc(/C=C/c2ccc(C(=N)N)cc2O)cc1	-4.6	-3.8	137.4*	19.9	-12.3
FC(F)(F)c1cc(Cl)c2nc(-c3ccccc3)c(Cc3cccc(Cl)c3)n2c1	x	x	x	x	30.7*
CCOc1ccc2c(c1)c(N=O)c(O)n2C	9.4	89.9*	-1.5	4.1	0.2
CCc1ccc(Nc2n[n+](-c3ccccc3)c(-c3c(Cl)cccc3Cl)s2)cc1	29.5	100.1*	-0.8	100.0*	-0.2
COc1ccc(C(=O)c2ccc(Cl)c([N+](=O)[O-])c2)cc1	66.7*	0.6	1.8	4.4	2.9
CCc1ccc(-c2csc(-c3c[nH]c4ccccc34)n2)cc1	16.1	85.4*	-1.1	-2.2	11.3
CCN1C(=O)/C(=C/c2ccc3c(c2)CCN3CCCCl)C(=O)NC1=S	2.1	-0.3	0.2	0.5	15.3
N#Cc1cn(C2OC(CO)C(O)C2O)c2ncnc(N)c12 (stereo not drawn)	x	x	-1.4	x	-2.0
Cc1cc(C)cc(OC(=O)CCN2C(=O)c3ccccc3C2=O)c1	8.5	84.4*	0.8	3.7	-10.2
COc1ccccc1Nc1c([N+](=O)[O-])cncc1[N+](=O)[O-]	-10.7	1.1	-0.6	21.6	0.6
CN(C(=NS(=O)(=O)c1cccs1)c1ccccc1)c1ccccc1	x	7.0	x	13.4	x
CCCCCCSc1ccc([C@H]2N[C@@](CC(C)C)(C(=O)OC)[C@H]3C(=O)N(C)C(=O)[C@@H]23)cc1	8.7	-1.1	46.6*	-20.9	17.6
Clc1cncc(Cl)c1NN=Cc1ccccc1	x	1.0	x	5.2	x
CN(C)/N=C/c1ccc([N+](=O)[O-])cc1[N+](=O)[O-]	-3.6	x	30.8*	x	-9.2
O=C(O)c1ccc(N/N=C/C=C/c2ccccc2)cc1	1.7	x	457.8*	x	2.4
Clc1ccc(-c2cc3ccccc3nc2N2CCOCC2)cc1	11.8	92.9*	11.3	2.1	7.2
O=C(ON=C1CCCc2occc21)c1ccc(Cl)cc1Cl	x	1.3	x	2.7	x
CNC(=O)c1nnsc1S(=O)(=O)c1ccc(Cl)cc1	12.9	11.7	209.1*	7.1	0.6
CC(=O)OC1CCC2(C=NO)C(=CCC3C4CCC(=O)C4(C)CCC32)C1 (stereo not drawn)	x	5.5	x	5.5	x
CC(=O)c1ccccc1OC(=O)c1ccc(-c2ccccc2)cc1	-12.9	100.3*	1.2	9.3	14.2
CCCCCCCCCCCCN1C(CC(C)=O)c2cc(C(F)(F)F)ccc2S1(=O)=O (stereo not drawn)	x	3.2	x	-0.8	x
SMILES	BJeLR viability	Sa ugtP lethal	PfHsp40 rescue	RN4220 kill	CCHFV vOTU inh
COC(=O)C1=C(c2cccc(C#N)c2)CC2CCC1N2C(=O)N1CCC(O)CC1 (stereo not drawn)	x	-0.7	x	2.6	x
c1ccc(NN=C2c3ccccc3-c3ccccc32)cc1	x	81.1	2.2	-20.5	-7.4
CSC1=NC(C(Cl)(Cl)Cl)N=C(c2ccc(C)cc2)N1 (stereo not drawn)	56.0*	3.1	0.4	3.3	11.9
COc1ccc2c(c1)OCC1C2N2C(=O)c3ccc(C)cc3NC(=O)[C@@]2(C)C1c1ccccc1 (stereo partly drawn)	x	7.7	x	-5.1	x
COc1cc2cnc(-c3ccccc3)c(C(=O)c3ccc(F)cc3)c2cc1OC	x	-10.6	411.4*	11.7	5.4
Cc1cc(C=Nn2cnnc2)c(C)n1-c1cccc(C(=O)O)c1	x	-2.2	x	2.1	x
C=CCc1cccc(/C=N/NC(=O)CCCNc2ccc(C)cc2)c1O	4.4	x	93.1*	x	17.9
C(=NNc1nc2ccccc2[nH]1)c1cccs1	x	-0.4	x	1.6	x
COc1ccc(-n2nnnc2S(=O)(=O)Cc2ccc(C(=O)O)cc2)cc1	10.3	95.3*	-0.1	38.2	-3.2
CC(=O)n1cc(C2C=C(C(=O)NCc3ccccc3)OC(OCc3ccc(CO)cc3)C2)c2ccccc21 (stereo not drawn)	x	5.3	x	4.5	x
CCOc1ccc(-c2c(C(=O)NN=Cc3ccc(OC)cc3)nnn2-c2nonc2N)cc1	x	5.5	x	4.7	x
CCCCc1c(C)c(C#N)c2nc3ccccc3n2c1NCCN(C)C	12.7	-5.0	-0.7	2.6	8.7
CCOc1ccc(C=NN2C(C)CCCC2C)cc1OC (stereo not drawn)	x	13.3	x	3.9	x
CC(C)(C)C1CCc2[nH]c3ccccc3c(=O)c2C1 (stereo not drawn)	-5.6	0.9	102.2*	4.3	-0.4
COc1cccc(-c2coc3c(C)c4oc(=O)c(CC(=O)O)c(C)c4cc23)c1	3.4	98.7*	2.6	95.1*	-7.2
CN1/C(=C\C=O)C(C)(C)c2ccccc21	-25.6	18.9	0.0	2.0	15.2
COc1ccc(NC(=O)N(C)CC2Oc3c(NS(=O)(=O)c4ccc(F)cc4)cccc3C(=O)N(C(C)CO)CC2C)cc1 (stereo not drawn)	x	3.5	x	3.5	x
Clc1ccc2c(c1)Nc1ccccc1CC2	11.7	88.5*	4.4	6.0	2.6
CCn1cc(C(=O)O)c(=O)c2cc(F)c(N3CCN(C(=S)NC(=O)c4c(OC)cccc4OC)CC3)cc21	-0.3	100.2*	-0.6	98.4*	-16.3
Cc1cc(C=c2sc3nc4ccccc4n3c2=O)c(C)n1-c1ccc(C(=O)O)cc1	x	100.2*	x	88.2	x
Nn1cnnc1NN=Cc1cccc(Cl)c1Cl	x	1.0	x	2.5	x
CS(=O)(=O)N(CC(=O)NN=Cc1ccccc1C(=O)O)c1cccc(Cl)c1Cl	x	2.5	x	10.1	x
CCOC(=O)C(NCc1ccccc1)(NC(=O)c1ccccc1)C(F)(F)F (stereo not drawn)	-2.3	1.2	0.0	0.6	0.2
O=C(/C=C/c1ccc(F)cc1)NCCCN1CCN(CCCNC(=O)/C=C/c2ccc(F)cc2)CC1	2.1	3.0	37.1*	4.6	-10.0
Nc1ccc(Br)c2c1C(=O)c1ccccc1C2=O	1.8	30.4	x	0.5	x
CCOc1cc(C=NNC(=O)c2ccc(C)nc2)cc([N+](=O)[O-])c1O	x	0.5	x	2.9	x
CC(NC(=O)c1ncn(Cc2ccccc2)c1C(=O)NC(C)c1ccccc1)c1ccccc1 (stereo not drawn)	x	4.3	x	-2.2	x
Cc1ccc(-c2cc3c(N=O)c4ccccc4c-3n[nH]2)cc1	69.8*	-2.5	-0.6	4.6	10.7

Compound activity deposited in PubChem by several laboratories.
